Experimental findings from PubChem BioAssay (NCI) are described below.

Assay in all cases: NCI-60 one-dose screen, 48 h (100 = growth as untreated, 0 = no growth, -100 = all killed)
The subject of assay [1] is HCT-15 colon. The note with it: 10 µM unless noted.
Assay [2] concerns HT29 colon. To be noted: 10 µM unless noted.
The test system of assay [3] is SNB-75 CNS. To be noted: 10 µM unless noted.
Assay [4] deals with SNB-19 CNS. The note with it: 10 µM unless noted.
Assay [5] has as its system U251 CNS. To be noted: 10 µM unless noted.
Assay [6] relates to PC-3 prostate. To be noted: 10 µM unless noted.
Assay [7] concerns SK-MEL-5 melanoma. To be noted: 10 µM unless noted.
The test system of assay [8] is UACC-62 melanoma. The note with it: 10 µM unless noted.
Assay [9] concerns LOX IMVI melanoma. To be noted: 10 µM unless noted.
Assay [10] deals with SK-MEL-28 melanoma. To be noted: 10 µM unless noted.
For assay [11], the system named is SK-MEL-2 melanoma. To be noted: 10 µM unless noted.
The subject of assay [12] is EKVX NSCLC. To be noted: 10 µM.
Assay [13] deals with SN12C renal. The note with it: 10 µM unless noted.
Assay [14] concerns UO-31 renal. The note with it: 10 µM unless noted.
Assay [15] relates to TK-10 renal. To be noted: 10 µM unless noted.
Assay [16] concerns ACHN renal. To be noted: 10 µM unless noted.
Assay [17] has as its system CAKI-1 renal. To be noted: 10 µM unless noted.
Assay [18] has as its system A498 renal. The note with it: 10 µM unless noted.
For assay [19], the system named is CCRF-CEM leukemia. The note with it: 10 µM.
Assay [20] relates to MOLT-4 leukemia. The note with it: 10 µM unless noted.

The structures appear in SMILES notation. Compounds without any hit were thinned out: in the full panel of roughly 83,000, 20% have a hit.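 Results are percent growth after 48 hours of single-concentration exposure. 100 means growth as in untreated cells, lower positive values show inhibition; negative values down to -100 show cell death.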 A number with no mark means an inactive call. The source made the active and inactive calls. The calls were made as follows: active = growth percent below 10; inactive = the rest.

`O=C(Nc1cccc(Cn2c(=O)[nH]c3ccc(Oc4ncccn4)cc3c2=O)c1)c1cc(Cl)cc(Cl)c1`: the growth in assay [1] was 77.3%; in assay [2], 47.4%; in assay [3] it was 42.6%; in [4] it was 69.4%; in assay [5], 51.1%; in assay [6] it was 64.5%. Further, the growth was 56.8% in [7]; 66.6% in assay [8]; 86.3% in assay [9]; 60.7% in assay [10]; 55.1% in assay [11]; 72.3% in [12]. For the same compound, the growth in [13] is 59.4%; in assay [14], 65.6%; in assay [15], 71.5%; in [16], 19.8%; in assay [17] it was 91%; in assay [18] it was 85.3%. The growth is 77.9% in [19] and 63.8% in assay [20].

In the case of `CC(=O)Nc1nc(C)c(C(=O)N/N=C/c2cccs2)s1`, the growth in assay [1] was 101%; in [2], 95%; in assay [3] it was 72%; in assay [4], 96.8%; in [5] it was 98.6%; in assay [6] it was 101%. In addition, the growth in assay [7] is 97.7%; in assay [8], 80.1%; in [9], 93.2%; in [10], 95.5%; in [11], 19.3%; in assay [12] it was 107%. For the same compound, the growth was 92.6% in assay [13]; 79.8% in assay [14]; 144% in assay [15]; 95.9% in [16]; 111% in assay [17]; 92.4% in assay [18]. Also, the growth is 84.6% in [19] and 84.1% in [20].

As to `CSC1=Nc2c(c(C)c(-c3ccccc3)n2CCCCl)C2=NC(=O)CN12`, the growth was 64.9% in assay [1]; 23.5% in [2]; 21.2% in assay [3]; 81.2% in assay [4]; 51.6% in assay [5]; 68.9% in assay [6]. Also, the growth is 50.7% in [7]; 36.7% in assay [8]; 49.8% in assay [9]; 55.9% in [10]; 75.4% in assay [11]; 54.2% in assay [12]. Moreover, the growth in assay [13] was 86.3%; in [14], 57.2%; in assay [15] it was 105%; in [16], 88.3%; in assay [17] it was 57.7%; in assay [18], 46.9%. Also, the growth in assay [19] was 51.9%.

As for `CC(C)(C)OC(=O)N1C/C(=C\c2ccccc2)C(=O)/C(=C/c2ccccc2)C1`, the growth in assay [1] is 96.5%; in assay [2], 94.1%; in assay [3] it was 74.9%; in [4] it was 91.2%; in [5], 90.5%; in assay [6] it was 81%. In addition, the growth was 108% in assay [7]; 84% in assay [8]; 95.1% in assay [9]; 107% in assay [10]; 94.2% in [11]; 97.7% in assay [12]. Besides, the growth was 93.5% in assay [13]; 71.9% in assay [14]; 102% in assay [15]; 106% in assay [16]; 84.8% in assay [17]; 101% in [18]. Moreover, the growth in assay [19] was 76.4%; in assay [20], 71.8%.

In the case of `NC(N)=Nc1ccc(/C=C2\C=Cc3ccccc32)cc1`, the growth in assay [1] was 68%; in assay [2] it was 36.1%; in assay [3], 52.7%; in assay [4] it was 75.6%; in assay [5] it was 67.8%; in assay [6] it was 51.9%. The growth in assay [7] is 79.6%; in [8] it was 69%; in assay [9], 40%; in assay [10], 91.6%; in assay [11], 85.6%; in assay [12], 75.7%. The growth in [13] is 79.3%; in [14] it was 49.1%; in [15], 78.1%; in assay [16], 67.8%; in [17], 64.2%; in assay [18], 47.7%. The growth in assay [19] was 49.4%; in [20] it was 37.2%.

On to `COc1ccc(-c2cc(C#N)c(NNC(C)=O)[nH]2)cc1`, for which the growth in assay [1] is 117%; in assay [2], 105%; in [3], 119%; in [4] it was 125%; in assay [5], 102%; in assay [6] it was 115%. Moreover, the growth is 105% in assay [7]; 103% in assay [8]; 103% in [9]; 115% in assay [10]; 102% in assay [11]; 112% in [12]. Besides, the growth in assay [13] was 113%; in assay [14] it was 96.2%; in assay [15], 95.7%; in assay [16], 103%; in assay [17] it was 107%; in assay [18] it was 123%. In addition, the growth in [19] is -0.558% (active); in assay [20], 46%.

For `Cc1c(C(N)=O)sc2c1c(=O)n(Cc1ccccc1)c1nnc(S(C)(=O)=O)n21`, the growth in [1] was 96.1%; in assay [2] it was 88.2%; in assay [3], 94.4%; in [4], 93.2%; in assay [5], 98.7%; in [6], 47.8%. In addition, the growth in assay [7] is 74.8%; in assay [8], 78.1%; in [9] it was 81.2%; in [10], 96.2%; in assay [11], 80.6%; in assay [12], 98%. The growth in [13] was 80.3%; in assay [14], 85.6%; in assay [15], 93.1%; in [16] it was 100%; in assay [17], 86.5%; in assay [18] it was 95.5%.

Turning to `COC(=O)c1ccc(C(=Nc2ccc(N(C)C(=O)CN3CCN(C)CC3)cc2)c2c(O)[nH]c3ccc(C(=O)OC)cc23)cc1`, the growth in assay [1] was 27%; in assay [2], 29.7%; in assay [3], 24.6%; in assay [4] it was 55.3%; in assay [5], 29%; in assay [6], 28.8%. The growth in [7] was 36.4%; in assay [8], 42.7%; in assay [9] it was 38.5%; in assay [10] it was 50.4%; in assay [11], 47.7%; in assay [12], 64.3%. Besides, the growth was 17.3% in assay [13]; 38.3% in assay [14]; 51.7% in assay [15]; 18.6% in assay [16]; 11.9% in [17]; 18.2% in assay [18]. Also, the growth was 12.3% in assay [19] and 14.8% in assay [20].
